ChEMBL document CHEMBL3988442, “University of Dundee, Small-Polar-MMV Screening Library” (2021)
For some of these results: Potency and affinity values are given separately.

Columns and labels:
Parameters in all cases: scale not given: direction of the effect not stated beside the values
[1] = molecular target: Protein translocase subunit SecA (Escherichia coli (strain K12)) (UniProt P10408); experiment: Assay to Identify E. coli SecA ATPase Inhibitors; format: functional; settings: 30 µM
[2] = molecular target: T1, Ubiquitin-activating enzyme e1, putative (Leishmania donovani (strain BPK282A1)) (UniProt E9BSI1); experiment: Leishmania donovani Ubiquitin Activating Enzyme (LdE1); format: functional; settings: 30 µM
T1 sequence (whole entry): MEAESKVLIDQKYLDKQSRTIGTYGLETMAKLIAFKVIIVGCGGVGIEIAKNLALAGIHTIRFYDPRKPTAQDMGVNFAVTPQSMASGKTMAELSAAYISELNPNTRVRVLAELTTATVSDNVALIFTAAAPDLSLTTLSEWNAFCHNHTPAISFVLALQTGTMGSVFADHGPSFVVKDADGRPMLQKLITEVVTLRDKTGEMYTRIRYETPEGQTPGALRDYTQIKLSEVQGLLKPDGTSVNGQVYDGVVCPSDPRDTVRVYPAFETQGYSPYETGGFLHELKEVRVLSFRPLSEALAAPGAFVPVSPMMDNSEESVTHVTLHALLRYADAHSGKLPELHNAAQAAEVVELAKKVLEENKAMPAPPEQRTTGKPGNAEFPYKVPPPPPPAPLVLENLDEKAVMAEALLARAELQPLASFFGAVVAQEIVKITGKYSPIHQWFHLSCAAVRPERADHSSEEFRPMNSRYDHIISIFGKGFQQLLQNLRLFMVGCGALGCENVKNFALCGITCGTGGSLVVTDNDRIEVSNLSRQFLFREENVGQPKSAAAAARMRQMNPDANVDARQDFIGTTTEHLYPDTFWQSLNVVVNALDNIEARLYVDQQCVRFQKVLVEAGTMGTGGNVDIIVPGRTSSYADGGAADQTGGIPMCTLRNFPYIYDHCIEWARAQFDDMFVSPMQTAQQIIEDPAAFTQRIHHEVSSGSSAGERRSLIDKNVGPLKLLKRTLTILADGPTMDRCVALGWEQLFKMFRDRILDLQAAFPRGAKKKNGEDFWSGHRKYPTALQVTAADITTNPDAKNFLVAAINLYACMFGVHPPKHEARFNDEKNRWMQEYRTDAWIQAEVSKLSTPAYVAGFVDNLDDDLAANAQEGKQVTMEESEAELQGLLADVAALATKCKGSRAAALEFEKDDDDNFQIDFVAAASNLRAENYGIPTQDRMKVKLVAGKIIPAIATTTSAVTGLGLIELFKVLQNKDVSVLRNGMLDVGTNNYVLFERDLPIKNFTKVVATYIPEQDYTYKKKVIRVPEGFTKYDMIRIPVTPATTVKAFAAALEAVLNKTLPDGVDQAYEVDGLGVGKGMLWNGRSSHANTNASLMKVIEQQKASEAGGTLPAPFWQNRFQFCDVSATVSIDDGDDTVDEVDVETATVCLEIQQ

[3] = molecular target: AMP-activated protein kinase, AMPK (Homo sapiens) (UniProt P54646+O43741+P54619+Q9UGJ0+Q9Y478+Q13131+Q9UGI9); experiment: AMP-dependent Kinase enzyme assay. An in vitro enzyme assay that detects ADP turnover that is directly proportional to AMPK activity. This uses naive AMPK that is activated during the assay with MK-8722; format: functional; settings: 30 µM
[4] = molecular target: Sialic acid-binding Ig-like lectin 9 (Homo sapiens) (UniProt Q9Y336); experiment: Hs-Siglec9 ALPHAscreen SOP 20170721; settings: 10 µM
Sequence of Sialic acid-binding Ig-like lectin 9 (Homo sapiens) (Q9Y336 whole entry): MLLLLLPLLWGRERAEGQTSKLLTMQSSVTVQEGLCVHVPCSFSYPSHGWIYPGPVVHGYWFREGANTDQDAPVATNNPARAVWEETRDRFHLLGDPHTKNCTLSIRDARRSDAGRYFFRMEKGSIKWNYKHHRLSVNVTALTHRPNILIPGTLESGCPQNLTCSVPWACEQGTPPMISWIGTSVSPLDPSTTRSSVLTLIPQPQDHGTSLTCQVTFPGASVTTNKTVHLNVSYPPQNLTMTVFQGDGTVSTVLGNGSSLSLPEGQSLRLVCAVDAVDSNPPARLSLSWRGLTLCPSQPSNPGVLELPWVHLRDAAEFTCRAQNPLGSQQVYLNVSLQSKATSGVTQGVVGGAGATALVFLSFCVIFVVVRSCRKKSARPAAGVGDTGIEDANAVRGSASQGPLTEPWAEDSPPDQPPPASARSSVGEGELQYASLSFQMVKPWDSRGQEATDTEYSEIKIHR

Trypanosoma cruzi = experiment: Trypanosoma cruzi phosphomannomutase and mannose-1-phosphate guanylyltransferase assay; format: functional; settings: 10 µM
[5] = molecular target: T2, Arginase-2, mitochondrial (Homo sapiens) (UniProt P78540); experiment: in vitro enzyme assay to detect the production of urea directly proportional to the activity of Arginase II; format: functional; settings: 33.3 µM; note: in the data most compounds retested in dose-response had high values
T2 sequence (whole entry): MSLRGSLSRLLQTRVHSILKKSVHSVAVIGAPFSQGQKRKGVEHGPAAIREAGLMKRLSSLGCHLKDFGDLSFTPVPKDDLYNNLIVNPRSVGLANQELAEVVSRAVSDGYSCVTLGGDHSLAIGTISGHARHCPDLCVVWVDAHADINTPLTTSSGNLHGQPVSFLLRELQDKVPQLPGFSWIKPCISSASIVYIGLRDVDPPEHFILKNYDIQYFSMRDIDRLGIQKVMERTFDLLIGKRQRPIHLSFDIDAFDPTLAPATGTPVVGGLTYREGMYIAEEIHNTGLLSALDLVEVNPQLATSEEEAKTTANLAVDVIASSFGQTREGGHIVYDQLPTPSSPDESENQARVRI

[6] = molecular target: T3, Proteasome subunit beta (Trypanosoma cruzi) (UniProt O96673); experiment: Trypanosoma cruzi proteasome chymotrypsin-like activity (TcProtChymo) assay.; note: in the data most compounds retested in dose-response had high values; format: functional; settings: 9.37 µM
T3 sequence (whole entry): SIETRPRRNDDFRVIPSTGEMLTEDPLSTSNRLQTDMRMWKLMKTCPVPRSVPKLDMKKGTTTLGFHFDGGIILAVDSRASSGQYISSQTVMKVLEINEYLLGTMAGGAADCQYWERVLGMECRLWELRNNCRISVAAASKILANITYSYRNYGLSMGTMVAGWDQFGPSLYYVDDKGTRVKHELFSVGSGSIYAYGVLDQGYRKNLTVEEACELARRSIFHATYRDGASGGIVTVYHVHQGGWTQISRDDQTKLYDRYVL

Homo sapiens = species on record: Homo sapiens; experiment: To identify inhibition of the IFN signalling (Jak-Stat) pathway via expression of an eGFP reporter gene under the control of an IFN-stimulated response element (ISRE) containing MxA promoter.; format: functional; settings: 30 µM
[7] = molecular target: T4, Tyrosyl-tRNA synthetase, putative (Trypanosoma cruzi (strain CL Brener)) (UniProt Q4DSP6); experiment: Trypanosoma cruzi tyrosyl tRNA synthetase (TcYRS) _High Tyrosine SOP; format: functional; settings: 30 µM; note: in the data most compounds retested in dose-response had high values
T4 sequence (whole entry): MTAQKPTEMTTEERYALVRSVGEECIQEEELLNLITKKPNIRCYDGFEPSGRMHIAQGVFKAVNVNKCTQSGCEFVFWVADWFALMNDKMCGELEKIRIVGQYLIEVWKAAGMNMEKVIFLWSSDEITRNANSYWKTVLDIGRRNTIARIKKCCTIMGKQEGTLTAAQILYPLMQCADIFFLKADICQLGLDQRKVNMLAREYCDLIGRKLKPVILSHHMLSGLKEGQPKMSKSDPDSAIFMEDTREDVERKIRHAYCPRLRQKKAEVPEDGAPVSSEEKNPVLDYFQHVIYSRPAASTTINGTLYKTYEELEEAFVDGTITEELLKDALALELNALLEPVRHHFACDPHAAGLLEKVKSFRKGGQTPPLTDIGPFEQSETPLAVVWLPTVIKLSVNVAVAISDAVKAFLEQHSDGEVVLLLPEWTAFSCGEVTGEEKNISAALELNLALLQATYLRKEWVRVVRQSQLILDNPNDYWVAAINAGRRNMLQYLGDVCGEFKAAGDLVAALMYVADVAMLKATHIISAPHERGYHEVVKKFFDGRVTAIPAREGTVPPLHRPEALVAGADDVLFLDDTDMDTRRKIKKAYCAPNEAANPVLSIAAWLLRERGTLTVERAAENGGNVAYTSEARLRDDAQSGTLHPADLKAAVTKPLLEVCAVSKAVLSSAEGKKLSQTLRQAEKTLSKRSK

[8] = molecular target: T4, Tyrosyl-tRNA synthetase, putative (Trypanosoma cruzi (strain CL Brener)); experiment: Trypanosoma cruzi tyrosyl tRNA synthetase (TcYRS) SOP; format: functional; settings: 30 µM
[9] = molecular target: Chromo domain-containing protein 1 (Saccharomyces cerevisiae (strain ATCC 204508 / S288c) (Baker's yeast)) (UniProt P32657); experiment: ScCHD-1 Enzyme Inhibition Assay; format: functional; settings: 30 µM; note: in the data most compounds retested in dose-response had high values
Sequence of Chromo domain-containing protein 1 (Saccharomyces cerevisiae (strain ATCC 204508 / S288c) (Baker's yeast)) (P32657 whole entry, the tested form may be a part): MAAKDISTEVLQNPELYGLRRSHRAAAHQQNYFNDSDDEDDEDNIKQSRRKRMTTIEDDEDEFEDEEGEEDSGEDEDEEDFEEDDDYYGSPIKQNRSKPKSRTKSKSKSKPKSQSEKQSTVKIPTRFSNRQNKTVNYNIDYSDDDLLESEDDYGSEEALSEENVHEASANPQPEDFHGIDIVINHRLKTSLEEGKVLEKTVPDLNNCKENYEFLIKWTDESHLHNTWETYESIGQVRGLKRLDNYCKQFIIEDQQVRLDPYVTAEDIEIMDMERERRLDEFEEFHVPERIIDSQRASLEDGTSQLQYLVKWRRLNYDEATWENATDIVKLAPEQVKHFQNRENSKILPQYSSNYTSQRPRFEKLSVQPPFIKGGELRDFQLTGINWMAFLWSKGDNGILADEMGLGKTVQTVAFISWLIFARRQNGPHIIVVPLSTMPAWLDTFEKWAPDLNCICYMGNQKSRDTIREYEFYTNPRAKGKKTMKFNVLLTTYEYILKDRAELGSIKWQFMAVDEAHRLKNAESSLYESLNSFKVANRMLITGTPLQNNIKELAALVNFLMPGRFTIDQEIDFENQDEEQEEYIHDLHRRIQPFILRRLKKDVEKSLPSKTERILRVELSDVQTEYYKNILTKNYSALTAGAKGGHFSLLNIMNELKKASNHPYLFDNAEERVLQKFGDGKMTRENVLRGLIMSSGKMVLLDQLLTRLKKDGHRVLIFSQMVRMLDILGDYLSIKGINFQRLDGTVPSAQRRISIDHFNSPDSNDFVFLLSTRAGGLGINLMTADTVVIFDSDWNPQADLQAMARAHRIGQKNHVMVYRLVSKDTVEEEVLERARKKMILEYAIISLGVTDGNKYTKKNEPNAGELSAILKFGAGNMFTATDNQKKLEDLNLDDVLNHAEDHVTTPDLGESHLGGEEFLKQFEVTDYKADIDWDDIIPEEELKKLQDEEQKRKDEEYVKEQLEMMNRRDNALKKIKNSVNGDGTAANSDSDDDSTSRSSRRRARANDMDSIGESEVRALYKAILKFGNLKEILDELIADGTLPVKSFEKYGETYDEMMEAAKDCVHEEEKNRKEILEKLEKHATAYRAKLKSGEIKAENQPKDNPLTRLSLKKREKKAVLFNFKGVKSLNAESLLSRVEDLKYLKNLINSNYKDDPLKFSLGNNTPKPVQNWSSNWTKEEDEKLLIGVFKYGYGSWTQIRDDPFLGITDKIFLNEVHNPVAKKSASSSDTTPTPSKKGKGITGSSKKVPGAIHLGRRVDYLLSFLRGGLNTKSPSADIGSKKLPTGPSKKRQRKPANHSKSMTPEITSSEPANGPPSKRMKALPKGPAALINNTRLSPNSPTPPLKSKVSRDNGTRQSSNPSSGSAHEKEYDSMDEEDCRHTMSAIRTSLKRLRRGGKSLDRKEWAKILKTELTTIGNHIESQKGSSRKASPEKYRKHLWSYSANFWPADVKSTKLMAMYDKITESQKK

Sequence of Protein translocase subunit SecA (Escherichia coli (strain K12)) (P10408 whole entry): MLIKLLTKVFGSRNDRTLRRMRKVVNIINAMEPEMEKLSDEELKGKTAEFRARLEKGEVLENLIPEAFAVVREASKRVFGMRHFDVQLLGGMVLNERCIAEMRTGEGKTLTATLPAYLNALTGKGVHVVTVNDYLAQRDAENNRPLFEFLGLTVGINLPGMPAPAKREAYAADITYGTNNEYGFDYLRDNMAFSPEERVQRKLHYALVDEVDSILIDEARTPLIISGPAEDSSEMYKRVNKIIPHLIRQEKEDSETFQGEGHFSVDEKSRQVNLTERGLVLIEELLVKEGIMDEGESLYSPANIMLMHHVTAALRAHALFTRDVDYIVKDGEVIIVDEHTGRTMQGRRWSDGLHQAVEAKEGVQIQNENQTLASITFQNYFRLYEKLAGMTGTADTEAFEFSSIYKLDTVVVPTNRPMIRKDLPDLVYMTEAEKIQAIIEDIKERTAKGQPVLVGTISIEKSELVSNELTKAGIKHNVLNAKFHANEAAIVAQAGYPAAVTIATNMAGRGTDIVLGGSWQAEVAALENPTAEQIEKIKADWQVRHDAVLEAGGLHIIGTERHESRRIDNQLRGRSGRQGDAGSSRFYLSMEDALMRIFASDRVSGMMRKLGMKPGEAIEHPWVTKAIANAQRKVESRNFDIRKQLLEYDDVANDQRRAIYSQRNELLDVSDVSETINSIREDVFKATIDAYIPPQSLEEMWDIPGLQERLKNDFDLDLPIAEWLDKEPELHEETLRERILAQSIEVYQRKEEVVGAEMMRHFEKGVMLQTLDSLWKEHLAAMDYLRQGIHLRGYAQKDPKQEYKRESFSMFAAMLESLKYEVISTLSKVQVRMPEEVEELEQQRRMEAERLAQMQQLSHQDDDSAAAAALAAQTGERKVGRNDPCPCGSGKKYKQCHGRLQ

Compound	Percent Effect [1]	Percent Effect [2]	Percent Effect [3]	Percent Effect [4]	Percent Effect (Trypanosoma cruzi)	Percent Effect [5]	Percent Effect [6]	Percent Effect (Homo sapiens)	Percent Effect [7]	Percent Effect [8]	Percent Effect [9]
O=C(Cc1cccnc1)N1CCC2(CC1)CCN(C1CCOCC1)C2	-5.91%	0%	0.681%	-0.504%	-1.67%	-2.76%	1.83%	15.5%	1.07%	-1.24%	1.45%
CCc1ccc(S(=O)(=O)Nc2cn(C)cc(Br)c2=O)cc1	-3.35%	5.41%	-3.87%	18.4%	4.25%	-0.952%	11.6%	6.27%	2.65%	12.2%	-5.04%
Cn1ccnc1CN1CCCN(C(=O)c2ccc(Cl)o2)CC1	-4.86%	0%	-1.55%	4.15%	1.4%	1.44%	3.13%	-16.8%	2.46%	1.24%	0.744%
CCN(CC1CCCO1)C(=O)Nc1cc(C(=O)OC)ccc1F (stereo unspecified)	-2.67%	7.59%	1.58%	13.4%	-1.98%	1.9%	2.21%	0.11%	3.45%	8.86%	-8.28%
Cc1cc(C)n(CC2CCCN2C(=O)c2ccc(C(N)=O)cn2)n1 (stereo unspecified)	-6.82%	16.5%	1.06%	-0.198%	2.56%	1.5%	7.38%	7.83%	-3.12%	17.7%	-27.9%
c1ccc(-c2ncc(CNC3CCc4ncnn4C3)cn2)cc1 (stereo unspecified)	-5%	8.86%	6.48%	-1.35%	-1.33%	9.25%	3.26%	-3.68%	7.29%	10.1%	-13.8%
Cc1ccccc1OCCC(=O)OC(C)C(=O)Nc1sccc1C(N)=O (stereo unspecified)	-2.66%	-2.7%	6.19%	-3.07%	-9.09%	-10.2%	8.33%	44.8%	-15.1%	-16.1%	15.1%
Cc1[nH]ccc1C(=O)N1CCC(c2nnc(Cn3cccn3)n2C)CC1	-2.68%	2.74%	-3.04%	10.2%	2.98%	1.6%	6.42%	-10.2%	5.21%	13.6%	1.58%
Cc1cccc2nc(C(=O)N3CCC(Nc4cccnn4)CC3)cn12	-4.19%	5.2%	2.91%	37.9%	-0.0979%	-1.47%	8.16%	3.1%	0%	9.41%	-18.7%
CCSc1ccc(C(=O)Nc2c(C)nn(C(C)C)c2C)cn1	-9.54%	-2.74%	1.71%	-2.98%	-0.198%	-1.2%	4.71%	20.2%	0%	1.24%	-2.1%
CCN(Cc1ccc2c(c1)OCO2)C(=O)CCc1c(C)nc(C)[nH]c1=O	-1.41%	5.26%	1.51%	7.45%	-4.32%	9.96%	6.85%	21.9%	3.43%	9.76%	-1.69%
